Test results from PubChem BioAssay (NCI).
About 83,000 compounds went through this panel and 20% of them were active in at least one assay; those are over-represented in the sample as a whole.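 Values shown are percent growth following 48 h exposure of cells in 96-well plates to a single concentration of compound; below 10 was considered active.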 Calls of active or inactive are those of the source.

Columns and labels:
Experiment in all cases: NCI-60 one-dose screen, 48 h (100 = growth as untreated, 0 = no growth, -100 = all killed)
Conditions in all cases: 10 µM unless noted
RPMI-8226 leukemia = tested on: RPMI-8226 leukemia
OVCAR-5 ovarian = tested on: OVCAR-5 ovarian
OVCAR-4 ovarian = tested on: OVCAR-4 ovarian
SK-OV-3 ovarian = tested on: SK-OV-3 ovarian
IGROV1 ovarian = tested on: IGROV1 ovarian
OVCAR-3 ovarian = tested on: OVCAR-3 ovarian
HS 578T breast = tested on: HS 578T breast
NCI/ADR-RES ovarian = tested on: NCI/ADR-RES ovarian
T-47D breast = tested on: T-47D breast
BT-549 breast = tested on: BT-549 breast
SW-620 colon = tested on: SW-620 colon
MCF7 breast = tested on: MCF7 breast
HCT-116 colon = tested on: HCT-116 colon
HCC-2998 colon = tested on: HCC-2998 colon
KM12 colon = tested on: KM12 colon
OVCAR-8 ovarian = tested on: OVCAR-8 ovarian
MDA-MB-435 melanoma = tested on: MDA-MB-435 melanoma

Measured: growth

CCCCCCCOc1c(OC)cc(C2CC(=O)Nc3c2c(C)nn3-c2nc3ccccc3[nH]2)cc1OC (configuration not stated)
active: RPMI-8226 leukemia 8.24% | OVCAR-5 ovarian 9.97% | OVCAR-4 ovarian -11.8% | SK-OV-3 ovarian -51.3% | IGROV1 ovarian 2.58% | OVCAR-3 ovarian -67.1% | HS 578T breast -19.8% | BT-549 breast 6.89% | SW-620 colon 3.05% | MCF7 breast 6.22% | HCT-116 colon 4.4% | KM12 colon 1.11%
inactive: NCI/ADR-RES ovarian 13.7% | T-47D breast 11.8% | HCC-2998 colon 79.2%

CC(C)C(=O)Nc1n[nH]c2cc(-c3cccc(NS(=O)(=O)C4CC4)c3)ccc12
inactive: RPMI-8226 leukemia 66.1% | OVCAR-8 ovarian 82.2% | OVCAR-5 ovarian 87.4% | SK-OV-3 ovarian 62.3% | IGROV1 ovarian 64.6% | OVCAR-3 ovarian 57.8% | HS 578T breast 77.7% | MDA-MB-435 melanoma 12.9% | SW-620 colon 74.5% | MCF7 breast 33.2% | HCT-116 colon 52.5% | HCC-2998 colon 83.4% | KM12 colon 61.3%

COc1ccc(Cl)cc1NC(=O)C(Br)C(Br)C(=O)O (configuration not stated)
active: IGROV1 ovarian -14.4% | OVCAR-3 ovarian 9.69% | NCI/ADR-RES ovarian -13.8% | SW-620 colon 8.71% | HCT-116 colon 8.19%
inactive: RPMI-8226 leukemia 11.7% | OVCAR-5 ovarian 122% | OVCAR-4 ovarian 30.5% | SK-OV-3 ovarian 101% | HS 578T breast 86.3% | T-47D breast 19.9% | MDA-MB-435 melanoma 34.2% | MCF7 breast 23.8% | HCC-2998 colon 38.6% | KM12 colon 83.2%

COc1ccc(OC)c2c1[nH]c(=O)c1c3ncccc3cn21
active: MCF7 breast 8.95%
inactive: RPMI-8226 leukemia 30.1% | OVCAR-8 ovarian 16.8% | SK-OV-3 ovarian 38.9% | IGROV1 ovarian 28% | OVCAR-3 ovarian 46.8% | NCI/ADR-RES ovarian 13.8% | T-47D breast 39% | BT-549 breast 86.6% | MDA-MB-435 melanoma 28.6% | SW-620 colon 15.2% | HCT-116 colon 21.7% | HCC-2998 colon 36.1% | KM12 colon 32.5%
